HepG2 viability = HepG2 cytotoxicity, counter-screen for TGF-b inhibitors | HepG2 CAGA-GFP viability, ATP luminescence, 18 h | Potency, µM (top dose mostly 46.1 µM), for inactives: at the highest dose activity change, negative = cytotoxicity, hits mostly cytotoxic | 410,000 compounds, 0.76% hits | AID 588856; also: potency is read from the fitted curve at half-maximal effect
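HepG2 CAGA-GFP cells (1000/well, DMEM with 1% FBS) received compound, then TGF-beta at 500 pg/mL final, and were incubated 18 hours at 37 degrees C. Viability was read by CellTiter-Glo luminescence. Media-only wells were set as complete cell-killing and DMSO as no toxicity.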
TGFb SMAD3 inh = blocks TGF-b signaling; HepG2 CAGA-GFP TGF-b/SMAD3 reporter, GFP fluorescence, 18 h; TGF-beta stimulated, 500 pg/mL final; Potency, µM (doses to about 46.1 µM), without a hit: at the top dose activity, negative = inhibition, actives largely listed as inhibitors; 410,000 compounds, 1.2% hits; also: potency is read from the fitted curve at half-maximal effect; % is scaled to controls: 0 for no effect and ±100 for the full control effect; nearly all actives have a fitted effect of over 65% in size
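HEPG2 CAGA-GFP, 1000 cells/well; 2 h settle, 37 C; cpd via pin tool; TGF-b 500 pg/mL final; 18 h, 37 C; GFP imaging ex488/em500-530; %Activity normalised to -TGF-b and +DMSO controls; CRC fit, curve class.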
TDP1 block = blocks human tyrosyl-DNA phosphodiesterase 1; Q9NUW8; recombinant TDP1, AlphaScreen DNA substrate cleavage; Potency, µM (doses to about 130 µM), without a hit: top-dose activity change, negative = inhibition, hits mostly inhibitors; 350,000 compounds, 0.28% hits; also: potency is read from the fitted curve at half-maximal effect; % is scaled to controls: 0 for no effect and ±100 for the full control effect; nearly all actives have a fitted effect of over 40% in size
Target sequence (Q9NUW8 whole entry, looked up): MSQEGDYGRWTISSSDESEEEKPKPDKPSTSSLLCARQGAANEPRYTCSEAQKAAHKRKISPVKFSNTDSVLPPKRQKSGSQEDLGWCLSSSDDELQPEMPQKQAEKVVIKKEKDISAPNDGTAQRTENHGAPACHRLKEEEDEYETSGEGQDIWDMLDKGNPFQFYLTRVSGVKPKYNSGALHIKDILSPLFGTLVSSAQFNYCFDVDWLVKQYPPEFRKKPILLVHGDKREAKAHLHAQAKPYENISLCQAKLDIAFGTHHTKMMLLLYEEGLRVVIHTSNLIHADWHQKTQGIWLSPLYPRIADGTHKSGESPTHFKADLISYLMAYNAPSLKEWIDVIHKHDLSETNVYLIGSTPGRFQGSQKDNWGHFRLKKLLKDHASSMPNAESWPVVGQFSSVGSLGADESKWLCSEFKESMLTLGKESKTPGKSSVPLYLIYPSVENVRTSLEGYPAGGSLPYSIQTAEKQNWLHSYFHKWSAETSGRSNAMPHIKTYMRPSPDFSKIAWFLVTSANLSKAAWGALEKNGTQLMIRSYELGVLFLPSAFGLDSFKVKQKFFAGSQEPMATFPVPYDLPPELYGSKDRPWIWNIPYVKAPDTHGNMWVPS
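Steps: enzyme plus compound, 15 min RT; add biotin/phosphotyrosine-FITC oligonucleotide (15 nM final), react 5 min; add donor/acceptor beads (10 ug/ml final), 10 min; read AlphaScreen. Tdp1 at 1 nM final.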
DT40 TDP1 no CPT = qHTS for Inhibitors of human tyrosyl-DNA phosphodiesterase 1 (TDP1): qHTS in cells in absence of CPT; DT40 Tdp1-/- hTDP1 cells, no CPT, ATP luminescence, 48 h; Potency, µM (top dose mostly 46.2 µM), for inactives: at the highest dose activity change, negative = growth inhibition, usual class: inhibitors; 420,000 compounds, 15% hits; AID 686978, 2013; also: potency is read from the fitted curve at half-maximal effect; % is scaled to controls: 0 for no effect and ±100 for the full control effect; nearly all actives have a fitted effect of over 55% in size
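Seeded 400 DT40-hTDP1 cells/well (vehicle DMSO, no 20 nM CPT); pinned compounds; ≥48 hr at 37 °C; CellTiter-Glo luminescence as viability measure.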
DT40 TDP1 CPT = growth inhibition of DT40 Tdp1-/-;hTDP1 cells with camptothecin (screen for TDP1 inhibitors). chicken DT40 Tdp1-/-;hTDP1 cells + 20 nM CPT, ATP luminescence, 48 h. Potency, µM (top dose mostly 46.2 µM), inactives show at the top dose activity change, negative = growth inhibition, hits mostly inhibitors. 420,000 compounds, 12% hits; also: potency is read from the fitted curve at half-maximal effect; % is scaled to controls: 0 for no effect and ±100 for the full control effect; nearly all actives have a fitted effect of over 55% in size
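Chicken DT40 Tdp1-/- cells complemented with human TDP1, 400 cells/well, exposed to compounds plus 20 nM camptothecin for at least 48 h at 37 C; viability read as ATP content by CellTiter-Glo luminescence.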
IL-1B inflam inh = blocks inflammasome-driven IL-1 beta release | THP-1 LPS/ATP IL-1B secretion, AlphaLISA, 16 h; active compounds read low | activity change, % at 57.5 µM | 360,000 compounds, 4.7% hits; in the data active = activity change below about -50%; inconclusive = mostly about -30% to -49%; also: % is scaled to controls: 0 for no effect and ±100 for the full control effect
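THP-1 cells pretreated 1 hr with compounds (up to 57.5 uM final), then stimulated with LPS (250 ng/mL final) plus ATP (1.25 mM final); secreted IL-1B measured by AlphaLISA after 16 hr, decreased signal indicating inhibition.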
* hit, by the source's call; [ ] = another dose, or the depositor's remark. In the library only some 19% were active in any assay of this set; here they are far more common. Unless noted, calls follow the shape of the dose curve; as a rule, active = well fitted curve in the direction sought with a large enough effect; inconclusive = small, poorly fitted or top-dose-only effect, or another doubt; inactive = no such curve, though single readings can be large; an effect the other way counts as inactive or inconclusive.

CCOC(=O)N1CC=C2C(C#N)=C(N)C(C#N)(C#N)[C@H](c3ccc(OCC)c(OCC)c3)[C@H]2C1 was read as HepG2 viability -16.2%, TGFb SMAD3 inh -31.3%, TDP1 block 7.1%, DT40 TDP1 no CPT -28.2%, DT40 TDP1 CPT inconclusive and IL-1B inflam inh -14.0.
Screening CCOc1ccc(NC(=O)Cn2nnc(C(=O)OC)c2C(=O)OC)cc1 returned HepG2 viability -7.8%, TGFb SMAD3 inh -29.3%, TDP1 block 2.5%, DT40 TDP1 no CPT -5.8% and DT40 TDP1 CPT 12.0%.
Cc1nc(-c2ccc(C(=O)Nc3cccc(Br)c3)cc2)cs1 was read as HepG2 viability -34.0%, TGFb SMAD3 inh -2.0%, TDP1 block 1.2%, DT40 TDP1 no CPT 20.6µM*, DT40 TDP1 CPT inconclusive and IL-1B inflam inh -25.0.
Screening CCCCCc1c(C)nc(Nc2nc(C)c3cc(OC)ccc3n2)[nH]c1=O returned HepG2 viability 4.6%, TGFb SMAD3 inh 2.3%, TDP1 block 3.9%, DT40 TDP1 no CPT 16.4µM*, DT40 TDP1 CPT 13µM* and IL-1B inflam inh -22.2.
For COC(=O)c1ccc2c(=O)n(CCCCCC(=O)NCCc3ccccc3)c(=O)[nH]c2c1 the results were HepG2 viability -23.9%, TGFb SMAD3 inh 0.0%, TDP1 block -0.5%, DT40 TDP1 no CPT 18.4µM* and DT40 TDP1 CPT inconclusive.
COc1ccc(C)cc1NC(=O)CCn1nc(C)cc1C was read as HepG2 viability 9.4%, TGFb SMAD3 inh 0.1%, DT40 TDP1 no CPT inconclusive and DT40 TDP1 CPT -27.4%.
`CCC(C)Nc1nc(N)c([N+](=O)[O-])c(NC2CCCCC2)n1` (centres undefined) gave HepG2 viability 7.3%, TGFb SMAD3 inh 9.5%, DT40 TDP1 no CPT inconclusive, DT40 TDP1 CPT inconclusive and IL-1B inflam inh 23.5.
CC1(C(=O)NC2CCN(Cc3ccccc3)CC2)CCN1CCc1ccccc1 (centres undefined) was read as HepG2 viability -27.8%, TGFb SMAD3 inh 1.6%, DT40 TDP1 no CPT inconclusive, DT40 TDP1 CPT 29.1µM* and IL-1B inflam inh -4.9.
Cc1cc2c3c(c1C)C1(C(=O)N3C(C)(C)CC2C)C(C#N)=C(N)Oc2n[nH]c(C)c21 (centres undefined) was read as HepG2 viability 2.2%, TGFb SMAD3 inh 0.0%, TDP1 block 10.9%, DT40 TDP1 no CPT 23.1µM*, DT40 TDP1 CPT inconclusive and IL-1B inflam inh -18.6.
`Cc1ccccc1-n1c(SCC(=O)N2CCCC2)nnc1-c1ccccn1` gave HepG2 viability -9.1%, TGFb SMAD3 inh -4.7%, TDP1 block 1.9%, DT40 TDP1 no CPT -12.5%, DT40 TDP1 CPT -3.1% and IL-1B inflam inh 19.1.
`CCOC(=O)c1ccccc1NC(=O)c1c2c(nc3ccccc13)C(=O)N(C1CCCCC1)C2` gave HepG2 viability -2.1%, TGFb SMAD3 inh 41.9%, TDP1 block 4.5%, DT40 TDP1 no CPT -16.9% and DT40 TDP1 CPT -14.9%.
`CCOC(=O)c1cccc(Nc2nc(-c3cccnc3)nc3ccccc23)c1` gave HepG2 viability -49.8%, TGFb SMAD3 inh inconclusive, TDP1 block 6.7%, DT40 TDP1 no CPT 10.3µM*, DT40 TDP1 CPT 23.1µM* and IL-1B inflam inh -108.2*.
CN(C)CCNC(=O)c1cc2c(=O)n(C)c3ccccc3c2n1C was read as HepG2 viability -19.6%, TGFb SMAD3 inh -3.0%, TDP1 block -2.9%, DT40 TDP1 no CPT -26.0%, DT40 TDP1 CPT -18.3% and IL-1B inflam inh -20.0.
`Cc1ccc(C(=O)NCC(c2ccco2)S(=O)(=O)c2ccc(Cl)cc2)cc1C` (centres undefined) gave HepG2 viability -23.2%, TGFb SMAD3 inh inconclusive, TDP1 block -2.6%, DT40 TDP1 no CPT 20.6µM* and DT40 TDP1 CPT 16.4µM*.

High-throughput results from PubChem.
